Data reported in PubChem BioAssay (Tox21).
Results filed as inconclusive are left out. Active and inactive are the calls of the source. Unless noted, the call rests on the fitted dose curve; in most records, active means well fitted curve in the direction sought with a large enough effect in the repeat runs; inconclusive means weak or mixed curves; inactive means no such curve, though single readings can be large; an effect the other way counts as inactive or inconclusive.

Key:
[1] = qHTS assay to identify small molecule antagonists of the retinoid acid receptor (RAR) signaling pathway - cell viability counter screen (AID 1159551); further: nearly all actives have a fitted effect of over 35% in size
In short: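 Cytotoxicity counter screen in C3RL4 cells: 6 h compound exposure with 1 uM retinol (final), viability from cellular ATP by luminescence.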

[2] = qHTS assay to identify small molecule antagonists of the retinoic acid receptor (RAR) signaling pathway (AID 1159552; further: nearly all actives have a fitted effect of over 50% in size)
In short: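 Using a RARE-driven luciferase construct in C3RL4 cells, retinol at 1 uM final provided the agonist stimulus while compounds were co-applied. After 6 hours at 37 C, luminescence was recorded to flag inhibitors of retinol signaling.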

[3] = qHTS assay to identify small molecule agonists of the retinoic acid receptor (RAR) signaling pathway (AID 1159553)
In short: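 Agonist activity was scored in C3RL4 cells bearing a retinoic acid response element luciferase construct. Cells were treated with compounds for 6 hr at 37 C, and luciferase signal was measured as luminescence.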

[4] = qHTS assay to identify small molecule antagonists of the estrogen related receptor (ERR) signaling pathway from Tox21 library - cell viability counter screen (AID 1224834); further: nearly all actives have a fitted effect of over 30% in size
In short: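 Cytotoxicity of test substances is gauged in the same ERR cells used for the antagonist screen, after 17.5 h of compound treatment at 37 C, by CellTiter-Fluor fluorescence measured after 30 min.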

[5] = molecular target: Luciferin 4-monooxygenase (Photinus pyralis) (UniProt P08659); experiment: qHTS assay to identify small molecule inhibitors of firefly luciferase (AID 1224835); further: nearly all actives have a fitted effect of over 25% in size
In short: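 Biochemical qHTS: compounds run as interplate titrations against purified firefly enzyme, with D-luciferin and ATP each at its KM concentration. Light output recorded by CCD imaging.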

[6] = qHTS assay to identify small molecule agonists of the constitutive androstane receptor (CAR) signaling pathway - cell viability counter screen (AID 1224836); further: nearly all actives have a fitted effect of over 45% in size
In short: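 Multiplexed viability check: HepG2-CYP2B6-hCAR cells, 15-point compound dosing, 0.75 uM PK11195 final, 23 h at 37 C, CellTiter-Fluor fluorescence.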

[7] = qHTS assay to identify small molecule antagonists of the constitutive androstane receptor (CAR) signaling pathway - cell viability counter screen (AID 1224837); further: nearly all actives have a fitted effect of over 45% in size
In short: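 Multiplexed cytotoxicity read-out for the CAR antagonist screen: double-stable HepG2-CYP2B6-hCAR cells co-treated with 50 nM CITCO (final) and compound over 15 concentrations, incubated 23 hr, then assessed by CellTiter-Fluor fluorescence.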

[8] = molecular target: Nuclear receptor subfamily 1 group I member 3 (Homo sapiens) (UniProt Q14994); experiment: qHTS assay to identify small molecule antagonists of the constitutive androstane receptor (CAR) signaling pathway (AID 1224838); further: nearly all actives have a fitted effect of over 40% in size
In short: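 Compounds were titrated across 15 concentrations onto HepG2 cells double-stably expressing hCAR and a CYP2B6-2.2kb reporter, together with 50 nM CITCO (final). After 24 h at 37 C, luciferase activity was measured by luminescence.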

[9] = molecular target: Nuclear receptor subfamily 1 group I member 3 (Homo sapiens) (UniProt Q14994); experiment: qHTS assay to identify small molecule agonists of the constitutive androstane receptor (CAR) signaling pathway (AID 1224839);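 further: HepG2 cells stably carrying human CAR and a CYP2B6 luciferase reporter; nearly all actives have a fitted effect of over 15% in size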
In short: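 Using human hepatoma HepG2 cells engineered with hCAR and a CYP2B6-2.2kb reporter, 15-concentration compound series were incubated 24 h alongside PK11195 at 0.75 uM final, with luminescence quantified afterwards.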

[10] = qHTS assay to identify small molecule antagonists of the estrogen related receptor signaling pathway with the pleiotropic PPARgamma coactivator (PGC) from Tox21 10K library - cell viability counter screen (AID 1224840; active means well fitted cell-killing curve with a large enough effect in the repeat runs, not every such curve was filed as active; further: nearly all actives have a fitted effect of over 40% in size)
In short: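 Step one, plate 2,000 PGC/ERR cells per well; step two, incubate 6 h at 37 C/5% CO2; step three, pin-transfer compounds; step four, incubate 17.5 h; step five, add CellTiter-Fluor and read fluorescence after 30 min.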

[11] = molecular target: Thyrotropin receptor (Homo sapiens) (UniProt P16473); experiment: qHTS assay to identify small molecule agonists of the thyroid stimulating hormone receptor (TSHR) signaling pathway (AID 1224843; calls by dose curve; further: nearly all actives have a fitted effect of over 45% in size)
In short: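 Steps: seed 800 TSHR-HEK293 cells per well; add test compound and hold 30 min at ambient temperature; dispense cAMP-d2 then anti-cAMP cryptate; incubate 1 h at ambient; measure fluorescence intensity.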

[12] = qHTS assay to identify small molecule agonists of the hypoxia (HIF-1) signaling pathway - cell viability counter screen (AID 1224844; calls by dose curve; further: nearly all actives have a fitted effect of over 50% in size)
In short: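 Tox21 10K compounds were added to HRE-bla ME-180 cells (0.5% dialyzed FBS) and incubated 17 hrs at 37C; ATP-based CellTiter-Glo luminescence then reported cell viability in the same wells.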

[13] = qHTS assay to identify small molecule agonists of H2AX (AID 1224845; active means well fitted activation curve with a large enough effect in the signal ratio in the repeat runs, not every such curve was filed as active; the % refers to the signal ratio)
In short: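 Wild-type CHO-K1 cells, plated overnight, exposed 3hr at 37C to 15 concentrations (0.76% DMSO final). Lysed, then HTRF anti-pH2AX (S139) cryptate and anti-H2AX-d2 antibodies, 24 hr room temperature; 665/620 nm emission read.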

[14] = qHTS RealTime-Glo MT Cell Viability Assay in HepG2 cells - 24 hour (AID 1224867); further: nearly all actives have a fitted effect of over 50% in size
In short: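 HepG2 cells were seeded at 600 cells/well together with NanoLuc luciferase and a cell-permeant prosubstrate, preincubated 5 h at 37 C/5% CO2, then pin-dosed with compounds in DMSO. Nonlytic luminescence from viable cells was read at each time point.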

[15] = qHTS assay to identify small molecule agonists of the hypoxia (HIF-1) signaling pathway (AID 1224846; active means well fitted activation curve with a large enough effect in the signal ratio in the repeat runs, not every such curve was filed as active; the % refers to the signal ratio)
In short: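 Steps: seed ME-180 HRE-bla cells (2,000/well, 0.5% dialyzed FBS); incubate 5 hrs at 37C; pin-transfer compounds or DMSO; incubate 17 hrs; add LiveBLAzer B/G substrate CCF4-AM; measure reporter activation by FRET.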

[16] = qHTS assay to identify small molecule agonists of H2AX - cell viability counter screen (AID 1224847; calls by dose curve; further: top concentration of the series differs between compounds; nearly all actives have a fitted effect of over 30% in size)
In short: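 After overnight plating of 1000 CHO-K1 cells per well, a 15-concentration compound series was applied for 3 hr at 37C. Luminescence from CellTiter-Glo, read following 30 min at room temperature, reflected cell viability.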

[17] = qHTS assay to identify small molecule antagonists of the estrogen related receptor signaling pathway with the pleiotropic PPARgamma coactivator (PGC) from Tox21 10K library (AID 1224841; call rule not given here; further: actives are mostly falling curves and most rising ones were filed inactive; nearly all actives have a fitted effect of over 50% in size)
In short: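 Antagonism in this quantitative HTS is taken from loss of luciferase signal in PGC/ERR cells. Cells (2,000/well) are treated with compounds in DMSO after a 6 h settling period and read by One-Glo luminescence after 18 h.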

[18] = qHTS assay to identify small molecule agonists of the estrogen related receptor signaling pathway with the pleiotropic PPARgamma coactivator (PGC) from Tox21 10K library (AID 1224842); further: nearly all actives have a fitted effect of over 15% in size; further: potency means the concentration at half of the fitted maximal effect
In short: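 PGC/ERR reporter cell line, 2,000 cells per well, incubated 6 h at 37 C before 23 nL compound in DMSO was added. After 18 h at 37 C, One-Glo luminescence read following 30 min at room temperature.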

[19] = qHTS assay to identify small molecule antagonists of the estrogen related receptor (ERR) signaling pathway from Tox21 library (AID 1224848); further: nearly all actives have a fitted effect of over 50% in size
In short: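 Luminescent reporter read-out (ONE-Glo) from NTP's ERR cell line after 18 h treatment at 37 C with DMSO-dissolved Tox21 compounds; cells pre-plated 6 h beforehand at 2,000 per well.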

[20] = qHTS assay to identify small molecule agonists of the estrogen related receptor (ERR) signaling pathway from Tox21 library (AID 1224849; calls by dose curve; further: nearly all actives have a fitted effect of over 15% in size); conditions: ERR reporter cell line, ONE-Glo luciferase, 18 h; at 92.4 µM (top of the series) unless noted
In short: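 Agonist signal is luciferase luminescence from an ERR reporter cell line treated 18 h at 37 C with DMSO-dissolved compounds, read 30 min after ONE-Glo addition at room temperature.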
On the % scale 0 is the no-effect control and ±100 the full control effect.

Thyrotropin receptor (Homo sapiens), sequence (P16473 whole entry, looked up): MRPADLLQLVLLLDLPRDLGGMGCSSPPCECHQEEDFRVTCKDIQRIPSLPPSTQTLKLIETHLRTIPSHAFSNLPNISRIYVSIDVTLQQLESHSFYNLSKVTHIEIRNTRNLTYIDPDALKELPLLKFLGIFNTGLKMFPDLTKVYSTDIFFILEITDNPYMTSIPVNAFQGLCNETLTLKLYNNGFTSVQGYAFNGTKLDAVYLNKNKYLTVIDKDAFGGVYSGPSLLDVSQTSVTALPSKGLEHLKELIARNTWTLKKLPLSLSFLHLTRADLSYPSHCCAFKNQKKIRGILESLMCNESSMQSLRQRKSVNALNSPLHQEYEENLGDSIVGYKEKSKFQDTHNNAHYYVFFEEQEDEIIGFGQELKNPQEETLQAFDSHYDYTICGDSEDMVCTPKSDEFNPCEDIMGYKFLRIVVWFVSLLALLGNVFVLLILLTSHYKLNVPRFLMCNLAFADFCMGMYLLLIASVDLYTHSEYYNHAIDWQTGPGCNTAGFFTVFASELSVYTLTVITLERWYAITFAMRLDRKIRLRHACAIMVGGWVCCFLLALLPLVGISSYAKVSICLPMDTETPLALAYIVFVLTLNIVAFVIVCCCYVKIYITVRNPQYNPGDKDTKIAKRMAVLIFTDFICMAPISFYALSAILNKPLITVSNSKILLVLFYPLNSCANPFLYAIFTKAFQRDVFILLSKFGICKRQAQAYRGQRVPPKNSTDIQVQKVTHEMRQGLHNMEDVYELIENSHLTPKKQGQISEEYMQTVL
Luciferin 4-monooxygenase (Photinus pyralis), sequence (P08659 whole entry, looked up): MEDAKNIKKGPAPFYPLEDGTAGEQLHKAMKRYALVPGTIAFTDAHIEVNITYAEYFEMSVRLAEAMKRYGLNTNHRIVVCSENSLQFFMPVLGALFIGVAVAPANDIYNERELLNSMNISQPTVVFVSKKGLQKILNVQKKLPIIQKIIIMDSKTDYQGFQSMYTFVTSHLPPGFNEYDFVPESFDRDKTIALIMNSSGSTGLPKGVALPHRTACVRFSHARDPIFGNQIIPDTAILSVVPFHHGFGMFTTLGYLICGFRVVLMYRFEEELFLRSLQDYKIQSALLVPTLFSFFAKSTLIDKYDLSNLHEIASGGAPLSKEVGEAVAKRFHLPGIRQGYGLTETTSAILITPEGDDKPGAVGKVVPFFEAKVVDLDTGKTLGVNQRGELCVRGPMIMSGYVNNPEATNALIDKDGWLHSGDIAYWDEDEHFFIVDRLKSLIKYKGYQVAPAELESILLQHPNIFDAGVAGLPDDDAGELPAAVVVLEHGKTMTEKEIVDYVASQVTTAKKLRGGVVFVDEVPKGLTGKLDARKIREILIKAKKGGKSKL
Nuclear receptor subfamily 1 group I member 3 (Homo sapiens), sequence (Q14994 whole entry, looked up): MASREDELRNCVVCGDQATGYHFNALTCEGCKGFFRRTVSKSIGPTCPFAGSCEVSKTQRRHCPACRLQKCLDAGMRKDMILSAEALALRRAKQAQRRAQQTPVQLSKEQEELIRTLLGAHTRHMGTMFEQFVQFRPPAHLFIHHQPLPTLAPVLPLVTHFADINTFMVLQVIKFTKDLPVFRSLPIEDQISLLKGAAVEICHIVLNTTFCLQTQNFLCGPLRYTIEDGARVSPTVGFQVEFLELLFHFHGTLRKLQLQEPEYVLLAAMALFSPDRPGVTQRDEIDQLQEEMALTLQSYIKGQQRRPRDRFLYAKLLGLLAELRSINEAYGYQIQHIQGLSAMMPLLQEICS

CC(=O)O[C@@H]1CC2C3CCc4cc(OC(=O)c5ccccc5)ccc4C3CCC2(C)[C@H]1OC(C)=O (stereo not given in full)
inactive: outcome [1] | outcome [2] | Potency [3] | outcome [4] | Potency [5] | outcome [6] | outcome [7] | outcome [8] | Potency [9] | outcome [10] | Potency [11] | outcome [12] | outcome [13] | outcome [14]

CC1(C)C(=O)C(C)(C)C1=O
inactive: outcome [1] | outcome [2] | Potency [3] | outcome [4] | Potency [5] | outcome [6] | outcome [7] | outcome [8] | Potency [9] | outcome [10] | outcome [12] | outcome [13] | outcome [15] | outcome [16] | outcome [14]

CCC(C)c1nccnc1OC (stereo not given)
inactive: outcome [1] | outcome [2] | Potency [3] | outcome [4] | Potency [5] | outcome [6] | outcome [7] | Potency [9] | outcome [10] | Potency [17] | Potency [18] | Potency [11] | outcome [12] | outcome [13] | outcome [16] | outcome [19] | activity change, positive = activation [20] 1.46% | outcome [14]

CC(C)=CCC/C(C)=C\C#N
inactive: outcome [1] | outcome [2] | Potency [3] | outcome [4] | Potency [5] | outcome [6] | outcome [7] | outcome [8] | Potency [9] | outcome [10] | Potency [11] | outcome [12] | outcome [13] | outcome [16] | outcome [14]

COC(=O)c1c(C)cc(O)c(C)c1O
inactive: outcome [1] | outcome [2] | Potency [3] | outcome [4] | Potency [5] | outcome [6] | outcome [7] | outcome [8] | outcome [10] | outcome [12] | outcome [13] | outcome [15] | outcome [16] | outcome [14]

CC/C=C/CCCCCCCCCCOC(C)=O
inactive: outcome [1] | outcome [2] | Potency [3] | outcome [4] | Potency [5] | outcome [6] | outcome [7] | Potency [9] | outcome [10] | Potency [17] | Potency [18] | Potency [11] | outcome [12] | outcome [13] | outcome [15] | outcome [19] | activity change, positive = activation [20] 0.111% | outcome [14]

CCN(CC)CC(=O)Oc1ccc(NC(C)=O)cc1
inactive: outcome [1] | outcome [2] | Potency [3] | outcome [4] | Potency [5] | outcome [6] | outcome [7] | Potency [9] | outcome [10] | Potency [11] | outcome [13] | outcome [16] | outcome [14]

Cc1ccc(S(=O)(=O)NC(=O)NN2CC3CCCC3C2)cc1 (stereo not given)
inactive: outcome [1] | outcome [2] | Potency [3] | outcome [4] | Potency [5] | outcome [6] | outcome [7] | outcome [8] | Potency [9] | outcome [10] | Potency [11] | outcome [13] | outcome [16] | outcome [14]

C=CCOC(=O)CCCCCCCC
inactive: outcome [1] | outcome [2] | Potency [3] | outcome [4] | Potency [5] | outcome [6] | outcome [7] | outcome [8] | Potency [9] | outcome [10] | outcome [12] | outcome [13] | outcome [15] | outcome [16] | outcome [14]

O=C(OOC(=O)c1ccccc1)c1ccccc1
inactive: outcome [1] | outcome [2] | Potency [3] | outcome [4] | Potency [5] | outcome [6] | outcome [7] | outcome [10] | Potency [11] | outcome [12] | outcome [13] | outcome [15] | outcome [16] | outcome [14]

C[C@]12C=CC(=O)C=C1[C@@H](F)C[C@@H]1[C@@H]2[C@@H](O)C[C@@]2(C)[C@H]1CC[C@]2(O)C(=O)CO
active: Potency [18] 6.68 µM
inactive: outcome [1] | outcome [2] | Potency [3] | outcome [4] | Potency [5] | outcome [6] | outcome [7] | outcome [10] | Potency [17] | Potency [11] | outcome [12] | outcome [13] | outcome [15] | outcome [16] | outcome [19] | activity change, positive = activation [20] -4.03% [at 42.5 µM] | outcome [14]

C=CC(C)(CCC=C(C)C)OC(=O)C(C)C (stereo not given)
inactive: outcome [1] | outcome [2] | Potency [3] | outcome [4] | Potency [5] | outcome [6] | outcome [7] | outcome [10] | Potency [11] | outcome [12] | outcome [13] | outcome [15] | outcome [16] | outcome [14]

COC(=O)/C=C(\C)CCC=C(C)C
inactive: outcome [1] | outcome [2] | Potency [3] | outcome [4] | Potency [5] | outcome [6] | outcome [7] | outcome [10] | Potency [17] | Potency [18] | Potency [11] | outcome [12] | outcome [13] | outcome [15] | outcome [16] | outcome [19] | activity change, positive = activation [20] 1.22% | outcome [14]

C/C=C(\C)C(=O)OC/C=C(\C)CCC=C(C)C
inactive: outcome [1] | outcome [2] | Potency [3] | outcome [4] | Potency [5] | outcome [6] | outcome [7] | outcome [10] | Potency [17] | Potency [18] | outcome [12] | outcome [13] | outcome [15] | outcome [16] | outcome [19] | activity change, positive = activation [20] 10.5% | outcome [14]

O=C(O)Cc1ccccc1Oc1ccc(Cl)cc1Cl
inactive: outcome [1] | outcome [2] | Potency [3] | outcome [4] | Potency [5] | outcome [6] | outcome [7] | outcome [10] | Potency [11] | outcome [12] | outcome [13] | outcome [16] | outcome [14]
